About 14,000 (4.5%) of roughly 310,000 compounds showed an effect of 50% or more. The effect is printed as a negative number. This is one part of a sample in which strong results are shown more often than they occur.
Each molecule was assayed against human ether-à-go-go-related gene (hERG) potassium channel (human, UniProt Q12809) (assay: primary screen, population patch clamp on CHO cells stably expressing hERG; higher = less effect of the substance).
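Also: peak tail current of the secondary pulse compared with the same well before compound.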

human ether-à-go-go-related gene (hERG) potassium channel, sequence (Q12809 whole entry, looked up): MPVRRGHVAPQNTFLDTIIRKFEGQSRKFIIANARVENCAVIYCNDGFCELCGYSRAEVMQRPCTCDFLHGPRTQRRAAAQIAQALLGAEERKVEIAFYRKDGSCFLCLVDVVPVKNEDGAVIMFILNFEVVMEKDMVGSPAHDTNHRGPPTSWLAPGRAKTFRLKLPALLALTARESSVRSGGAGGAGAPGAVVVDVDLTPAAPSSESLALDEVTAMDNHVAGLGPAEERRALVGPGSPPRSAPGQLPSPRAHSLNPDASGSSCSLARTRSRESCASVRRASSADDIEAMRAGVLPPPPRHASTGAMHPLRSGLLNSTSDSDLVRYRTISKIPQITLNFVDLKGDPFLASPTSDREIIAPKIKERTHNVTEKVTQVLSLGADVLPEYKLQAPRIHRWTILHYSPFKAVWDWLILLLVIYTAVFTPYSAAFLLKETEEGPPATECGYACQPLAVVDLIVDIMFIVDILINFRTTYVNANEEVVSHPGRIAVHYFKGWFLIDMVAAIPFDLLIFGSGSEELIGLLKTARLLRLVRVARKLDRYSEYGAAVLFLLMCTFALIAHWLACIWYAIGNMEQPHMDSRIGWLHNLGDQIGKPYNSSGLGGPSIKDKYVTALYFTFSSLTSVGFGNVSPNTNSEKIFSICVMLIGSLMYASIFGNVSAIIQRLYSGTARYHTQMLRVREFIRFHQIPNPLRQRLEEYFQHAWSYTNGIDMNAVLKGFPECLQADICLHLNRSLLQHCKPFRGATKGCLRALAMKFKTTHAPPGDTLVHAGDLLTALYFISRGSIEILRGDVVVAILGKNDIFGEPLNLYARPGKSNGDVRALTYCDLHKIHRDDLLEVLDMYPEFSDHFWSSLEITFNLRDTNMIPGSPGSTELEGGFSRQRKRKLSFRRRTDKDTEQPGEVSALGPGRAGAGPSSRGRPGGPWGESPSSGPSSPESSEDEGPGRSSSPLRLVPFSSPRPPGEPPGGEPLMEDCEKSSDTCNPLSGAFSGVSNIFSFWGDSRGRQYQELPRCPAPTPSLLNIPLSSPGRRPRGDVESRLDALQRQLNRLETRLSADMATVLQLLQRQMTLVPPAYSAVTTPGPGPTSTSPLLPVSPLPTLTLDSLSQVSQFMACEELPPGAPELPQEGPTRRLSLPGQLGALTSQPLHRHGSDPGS

| Compound | hERG current change (%, negative = inhibition) at 10uM |
| --- | --- |
| COC(=O)CSc1ccc2nnc(CCNS(=O)(=O)c3ccccc3)n2n1 | 24.3% |
| COC(=O)c1ccc(CN2CCC(n3nccc3NC(=O)C3CC3)CC2)cc1 | -55.6% |
| O=C(OCc1cc(=O)oc2cc(O)ccc12)c1cc(S(=O)(=O)N2CCOCC2)ccc1F | 5.32% |
| CC(C)=CCCC1=CCC2C(=O)NNC(=O)C2C1 (centres unmarked) | 9.53% |
| O=C(CCCN1C(=O)c2cccnc2C1=O)N1CC(=O)N(CCc2ccccc2)C(=O)C1 | -9.44% |
| Cc1ccc(N2C(=O)CC(N3CCN(c4ccccn4)CC3)C2=O)cc1 (centres unmarked) | -6.04% |
| CCN(CC)CCN(C(=O)CCS(=O)(=O)c1ccccc1)c1nc2cc3c(cc2s1)OCO3.Cl | -20.6% |
| CC(OC(=O)C1CCCCC1)C(=O)Nc1cccc([N+](=O)[O-])c1 (centres unmarked) | -4.48% |
| O=c1c2ccccc2nc2n1C(CSc1ccccc1)CS2 (centres unmarked) | -19.6% |
| Cc1ccc(N2CCN(C3=NC(=O)/C(=C\c4cn[nH]c4-c4ccccc4)S3)CC2)cc1 | 2.07% |
| Cc1ccc(N(Cc2ccccc2)C(=O)c2cccc(S(=O)(=O)N3CCN(C)CC3)c2)cc1 | -52.7% |
| CCOC(=O)N1CCN(CC(O)COc2c(OC)cccc2OC)CC1.Cl (centres unmarked) | 2.85% |
| CCN(C(=O)c1sc(N)c(C#N)c1C)C1CCCCC1 | 9.21% |
| COc1cc(CNc2ccc3[nH]c(=O)[nH]c3c2)cc(Cl)c1OCC(=O)NC(C)(C)C | 4.56% |
| CCOC(=O)N1CCN(C(=O)c2cc3cc(Cl)ccc3[nH]2)CC1 | -15.7% |
| C/C(=N/O)c1ccc2c(c1)OCCOCCOc1cc(/C(C)=N/O)ccc1OCCOCCO2 | -77.3% |
| CNC(=O)c1cc2cc(Cc3ccccc3Cl)ccc2oc1=O | 1.75% |
| COCCn1c(SCC(=O)c2ccccc2)nc2ccccc2c1=O | -12.4% |
| COc1ccc(N2CCN(CC(O)COc3ccc(F)cc3)CC2)cc1.Cl (centres unmarked) | -69.9% |
| CC(=O)c1cccc(NC(=O)CSc2nc(=O)n(CCCN3CCOCC3)c3c2CCC3)c1 | -29.1% |
| O=C(O)C(=O)O.O=[N+]([O-])c1cccc(OCCCN2CCC(Cc3ccccc3)CC2)c1 | -78.1% |
| O=C(Nc1cccnc1)c1cccc(S(=O)(=O)N2CCOCC2)c1 | 4.06% |
| Cn1c(C(=O)N2CCN(c3ccc(Cl)cc3)CC2)cc2c(=O)[nH]c3ccccc3c21 | -114% |
| CCCC(=O)Nc1nc2nc(C)cc(=O)n2[nH]1 | 1.2% |
| COc1ccc(-c2noc3c2-c2nc(-c4cccc(C)c4)sc2CC3)cc1 | 7.57% |
| COc1ccccc1N(CC(=O)NCCSc1ccc(Cl)cc1)S(C)(=O)=O | -6.87% |
| CC(C)CC1C(C#N)=C(N)SC(N)=C1C#N | 15.9% |
| CCN(CC)S(=O)(=O)c1ccc(OC)c(NC(=O)C2CC(=O)N(c3ccc(C)cc3)C2)c1 (centres unmarked) | -19.6% |
| O=C(N[C@@H](c1ccccc1)[C@@H]1C[C@H]1C(=O)O)OCc1ccccc1 | 15.1% |

Reference: publication PMC4336329 (PLoS ONE, 2015)
